CYP2C9 act – human CYP2C9 activators, primary screen, biochemical, luminescence; Cytochrome P450 2C9 (Homo sapiens), P11712; recombinant CYP2C9, luciferin-H conversion; active compounds read high; factor 1 = untreated enzyme, 0 = blocked; activation factor at 5 µM; hit rate 1.4% among 96,000; AID 1024, 2008;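 active = activation factor of 2 or more for CYP2C9 at a 5 µM dose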
Target sequence (P11712 whole entry, looked up): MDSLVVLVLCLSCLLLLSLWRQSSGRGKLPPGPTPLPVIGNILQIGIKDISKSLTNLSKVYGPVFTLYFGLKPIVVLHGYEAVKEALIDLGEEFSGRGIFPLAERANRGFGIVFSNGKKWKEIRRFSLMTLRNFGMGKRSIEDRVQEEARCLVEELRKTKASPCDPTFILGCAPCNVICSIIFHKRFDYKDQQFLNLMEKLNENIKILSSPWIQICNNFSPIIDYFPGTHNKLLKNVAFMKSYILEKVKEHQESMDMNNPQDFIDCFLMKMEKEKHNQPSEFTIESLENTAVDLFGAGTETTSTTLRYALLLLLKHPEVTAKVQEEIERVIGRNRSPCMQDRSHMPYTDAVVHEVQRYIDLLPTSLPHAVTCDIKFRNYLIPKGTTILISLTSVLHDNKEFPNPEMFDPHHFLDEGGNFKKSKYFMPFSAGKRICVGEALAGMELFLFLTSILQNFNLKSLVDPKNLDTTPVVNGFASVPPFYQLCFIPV
CYP2C19 inhib – blockers of cytochrome P450 2C19 activity – biochemical, luminescence, ADME assay, primary screen | CYP2C19 Supersomes, luciferin-H EGE luminescence, 30 min | hit rate 21% among 96,000 | AID 778, 2007 | inhibition, % at 5 µM | P33261;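 active = CYP2C19 inhibition above a set limit at 5 µM in the primary screen, cut at about 50% in these data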
MRP reversal – reversal of MRP1-mediated doxorubicin resistance, primary screen, H69AR cells, doxorubicin co-treatment; H69AR cells + 2 uM doxorubicin, CellTiter-Glo, 72 h; hit rate 0.04% among 85,000; differential viability (reversal), % at 10 µM;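 active = viability drop by adding the cancer drug above about 55%, with treated viability meeting a 40% cutoff, limit read from the data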;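 note: larger differential means the compound sensitizes cells more to doxorubicin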
MRP-1 activ – H69AR viability gain despite doxorubicin, primary screen, MRP-1 activator project, H69AR cells, CellTiter-Glo. AID 799, 2007. viability rescue. hit rate 0.61% among 140,000. viability increase, % at 10 µM;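 active = viability gain under doxorubicin at or above a set limit, the compound median plus 3 SD, cut at about 4.7% in these data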;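 note: MRP-1 overexpressing cells given doxorubicin 25 µM after compound pretreatment; 18-22 h compound pretreatment then 72 h with doxorubicin before readout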
CYP2C9 inhib – blockers of cytochrome P450 2C9 activity – biochemical, luminescence, ADME assay, primary screen. CYP2C9 Supersomes, luciferin-H conversion. hit rate 20% among 96,000. inhibition, % at 5 µM. P11712. AID 777, 2007;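 active = blocking of liver enzyme CYP2C9 beyond about 50% at 5 µM, limit read from the data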
CYP2C19 act – human CYP2C19 activators, primary screen, biochemical, luminescence. 96,000 tested, under 10 active. recombinant CYP2C19, luciferin-H EGE luminescence; active compounds read high; 0 = fully inhibited enzyme, 1 = untreated enzyme. Cytochrome P450 2C19 (Homo sapiens), P33261. activation factor at 5 µM;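 active = activation factor of at least 2 at 5 µM in the primary screen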
Each line names hits and unclear results; the compound was inactive in the other large screens. This is a sample that favours compounds with a hit; in the whole collection about 21% have one here.

COc1ccc([N+](=O)[O-])cc1NC(=O)CSc1ccc2ccccc2c1	none (no result: CYP2C9 act, CYP2C19 inhib, MRP reversal, CYP2C9 inhib, CYP2C19 act)
O=S(=O)(c1cccc(-c2nnc(-c3cccnc3)o2)c1)N1CCCCC1	none (no result: CYP2C9 act, CYP2C19 inhib, CYP2C9 inhib, CYP2C19 act)
Cc1cccc(CCNS(=O)(=O)c2ccc3c(c2)oc(=O)n3C)c1	CYP2C19 inhib 89
Cc1ccccc1-c1nnc(Cc2ccccc2)o1	none (no result: CYP2C9 act, CYP2C19 inhib, MRP reversal, CYP2C9 inhib, CYP2C19 act)
COC(=O)c1cc(NC(=O)CN(c2ccc3c(c2)OCO3)S(C)(=O)=O)ccc1Cl	CYP2C19 inhib 93.2, CYP2C9 inhib 92.6
COc1ccc(N(C)S(=O)(=O)c2cccc(C(=O)NC3=NCCS3)c2)cc1	CYP2C9 inhib 64 (no result: MRP reversal)
c1ccc(-n2c(-c3cccs3)nc3nc4ccccc4nc32)cc1	none (no result: CYP2C9 act, CYP2C19 inhib, MRP reversal, CYP2C9 inhib, CYP2C19 act)
Cc1ccc(Cn2ccc(NC(=O)c3cc(-c4cccs4)on3)n2)cc1	none
O=C(CCCN1C(=O)c2ccccc2C1=O)NCCN1C(=O)S/C(=C\c2cccs2)C1=O	none (no result: CYP2C9 act, CYP2C19 inhib, MRP reversal, CYP2C9 inhib, CYP2C19 act)
COc1ccc(CCNS(=O)(=O)c2ccc(N3CCCC3=O)cc2)cc1	none (no result: CYP2C9 act, CYP2C19 inhib, CYP2C9 inhib, CYP2C19 act)
C#CCN1C(=O)S/C(=C/C=C/c2ccc(N(C)C)cc2)C1=O	none (no result: CYP2C9 act, CYP2C19 inhib, MRP reversal, CYP2C9 inhib, CYP2C19 act)
CC(=O)c1c(C)[nH]c(C(=O)OCC(=O)N2CCN(S(=O)(=O)c3ccc(C)cc3C)CC2)c1C	CYP2C19 inhib 60.6, CYP2C9 inhib 50.5 (no result: MRP reversal)
CCC(Sc1nc(N)cc(N)n1)C(=O)O (configuration not stated)	none (no result: MRP reversal)
O=C(COC(=O)Cc1ccsc1)NCc1ccccc1	none (no result: CYP2C9 act, CYP2C19 inhib, MRP reversal, CYP2C9 inhib, CYP2C19 act)
COC(=O)[C@H](CCSC)NC(=O)Nc1ccc(OC)cc1OC	none
Cc1ccccc1C(=O)Nc1nc(=S)ss1	CYP2C9 inhib 81 (no result: MRP reversal)
N#CC1=C(N)N(c2ccc(Br)cc2)C2=C(C(=O)CCC2)C1c1cccnc1 (configuration not stated)	MRP reversal 59, CYP2C9 inhib 52
Cc1ccc(C(=O)N2CCN(c3ccc(C(F)(F)F)cn3)CC2)c(C)c1	CYP2C19 inhib 64
CCn1c(=O)n(CC)c2cc(S(=O)(=O)NCCOc3ccccc3)c(C)cc21	CYP2C19 inhib 51.3, CYP2C9 inhib 72.0
CCOc1cc(C(=S)N2CCCCC2)ccc1OS(=O)(=O)c1ccc(Br)cc1	CYP2C19 inhib 56.1, CYP2C9 inhib 69.1 (no result: MRP reversal)
CCOC(=O)CNC(=O)CSc1nc(N(C)C)nc(N2CCOCC2)n1	CYP2C19 inhib 84
Cc1cc(C)n(C(=O)CCCCCCCCC(=O)n2nc(C)cc2C)n1	CYP2C19 inhib 71, CYP2C9 inhib 58

Screens: PubChem, several laboratories
